# In article PMC5540273 (PLoS ONE, 2017):
# Where two headings read alike, the source gives them in different places.
# What was measured:
# FYN = settings: concentration: 1 μM,replicates: in singlicate; n = 1
# GAK = settings: concentration: 1 μM,replicates: in singlicate; n = 1
# GCN2(Kin.Dom.2,S808G) = test system: T1, GCN2(Kin.Dom.2,S808G); settings: concentration: 1 μM,replicates: in singlicate; n = 1
# T1 construct: gene EIF2AK4
# GRK1 = settings: concentration: 1 μM,replicates: in singlicate; n = 1
# GRK2 = test system: T2, GRK2; settings: concentration: 1 μM,replicates: in singlicate; n = 1
# T2 construct: gene ADRBK1
# GRK3 = test system: T3, GRK3; settings: concentration: 1 μM,replicates: in singlicate; n = 1
# T3 construct: gene ADRBK2
# GRK4 = settings: concentration: 1 μM,replicates: in singlicate; n = 1
# GRK7 = settings: concentration: 1 μM,replicates: in singlicate; n = 1
# GSK3A = settings: concentration: 1 μM,replicates: in singlicate; n = 1
# GSK3B = settings: n = 1
# HASPIN = test system: T4, HASPIN; settings: concentration: 1 μM,replicates: in singlicate; n = 1
# T4 construct: gene GSG2
# HCK = settings: concentration: 1 μM,replicates: in singlicate; n = 1
# HIPK1 = settings: concentration: 1 μM,replicates: in singlicate; n = 1
# HIPK2 = settings: concentration: 1 μM,replicates: in singlicate; n = 1
# HIPK3 = settings: concentration: 1 μM,replicates: in singlicate; n = 1
# HIPK4 = settings: concentration: 1 μM,replicates: in singlicate; n = 1
# HPK1 = settings: concentration: 1 μM,replicates: in singlicate; n = 1
# HUNK = settings: concentration: 1 μM,replicates: in singlicate; n = 1
# ICK = settings: concentration: 1 μM,replicates: in singlicate; n = 1
# IGF1R = settings: concentration: 1 μM,replicates: in singlicate; n = 1
# [1] = concentration: 1 μM,replicates: in singlicate
# 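Also: KINOMEscan kinase panel screen.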
smiles,measurement,setting,value
COC(=O)Nc1nc2cc(Oc3ccc(NC(=O)Nc4cc(C(F)(F)F)ccc4Cl)cc3)ccc2[nH]1.Cl [GW697465],%Inh,FYN,9%
same,%Inh,GAK,0%
same,%Inh,"GCN2(Kin.Dom.2,S808G)",8%
same,%Inh,GRK1,0%
same,%Inh,GRK2,0%
same,%Inh,GRK3,65%
same,%Inh,GRK4,0%
same,%Inh,GRK7,0%
same,%Inh,GSK3A,12%
same,%Inh,GSK3B; [1],0%
same,%Inh,HASPIN,13%
same,%Inh,HCK,0%
same,%Inh,HIPK1,0%
same,%Inh,HIPK2,0%
same,%Inh,HIPK3,3%
same,%Inh,HIPK4,86%
same,%Inh,HPK1,63%
same,%Inh,HUNK,17%
same,%Inh,ICK,0%
same,%Inh,IGF1R,0%
CC(=O)Nc1nc2cnc(Nc3cc(NC(=O)c4cccc(CC(C)(C)C#N)c4)ccc3C)nc2s1,%Inh,FYN,0%
same,%Inh,GAK,9%
same,%Inh,"GCN2(Kin.Dom.2,S808G)",0%
same,%Inh,GRK1,0%
same,%Inh,GRK2,15%
same,%Inh,GRK3,0%
same,%Inh,GRK4,0%
same,%Inh,GRK7,44%
same,%Inh,GSK3A,0%
same,%Inh,GSK3B; [1],2%
same,%Inh,HASPIN,0%
same,%Inh,HCK,32%
same,%Inh,HIPK1,29%
same,%Inh,HIPK2,10%
same,%Inh,HIPK3,6%
same,%Inh,HIPK4,13%
same,%Inh,HPK1,0%
same,%Inh,HUNK,2%
same,%Inh,ICK,44%
same,%Inh,IGF1R,9%
Cl.Cl.NC[C@H](CC1CCCCC1)NC(=O)c1ccc(-c2ccnc3[nH]ccc23)s1 [GSK1581428],%Inh,FYN,17%
same,%Inh,GAK,87%
same,%Inh,"GCN2(Kin.Dom.2,S808G)",0%
same,%Inh,GRK1,93.6%
same,%Inh,GRK2,55%
same,%Inh,GRK3,77%
same,%Inh,GRK4,91.9%
same,%Inh,GRK7,96.2%
same,%Inh,GSK3A,0%
same,%Inh,GSK3B; [1],9%
same,%Inh,HASPIN,88%
same,%Inh,HCK,0%
same,%Inh,HIPK1,98.7%
same,%Inh,HIPK2,96.1%
same,%Inh,HIPK3,98.9%
same,%Inh,HIPK4,94.2%
same,%Inh,HPK1,78%
same,%Inh,HUNK,0%
same,%Inh,ICK,11%
same,%Inh,IGF1R,0%
Cc1ccc(C(=O)Nc2ccc(Oc3ccc4nc(NC(=O)C5CC5)cn4c3)c(F)c2)c(=O)n1-c1ccccc1,%Inh,FYN,31%
same,%Inh,GAK,0%
same,%Inh,"GCN2(Kin.Dom.2,S808G)",72%
same,%Inh,GRK1,0%
same,%Inh,GRK2,0%
same,%Inh,GRK3,0%
same,%Inh,GRK4,13%
same,%Inh,GRK7,0%
same,%Inh,GSK3A,39%
same,%Inh,GSK3B; [1],0%
same,%Inh,HASPIN,0%
same,%Inh,HCK,96.6%
same,%Inh,HIPK1,29%
same,%Inh,HIPK2,0%
same,%Inh,HIPK3,0%
same,%Inh,HIPK4,72%
same,%Inh,HPK1,56%
same,%Inh,HUNK,22%
same,%Inh,ICK,0%
same,%Inh,IGF1R,0%
CC(C)S(=O)(=O)N1CCN(Cc2ccc3c(c2)nc(NC(=O)c2ccsc2)n3C[C@H](O)c2ccccc2)CC1 [GW635815],%Inh,FYN,73%
same,%Inh,GAK,0%
same,%Inh,"GCN2(Kin.Dom.2,S808G)",10%
same,%Inh,GRK1,35%
same,%Inh,GRK2,0%
same,%Inh,GRK3,8%
same,%Inh,GRK4,7%
same,%Inh,GRK7,10%
same,%Inh,GSK3A,2%
same,%Inh,GSK3B; [1],0%
same,%Inh,HASPIN,17%
same,%Inh,HCK,37%
same,%Inh,HIPK1,34%
same,%Inh,HIPK2,20%
same,%Inh,HIPK3,1%
same,%Inh,HIPK4,0%
same,%Inh,HPK1,39%
same,%Inh,HUNK,0%
same,%Inh,ICK,0%
same,%Inh,IGF1R,29%
CC(=O)Nc1ccc(-c2cc3ncnc(SCC(=O)O)c3s2)cc1,%Inh,FYN,0%
same,%Inh,GAK,59%
same,%Inh,"GCN2(Kin.Dom.2,S808G)",0%
same,%Inh,GRK1,0%
same,%Inh,GRK2,11%
same,%Inh,GRK3,19%
same,%Inh,GRK4,6%
same,%Inh,GRK7,0%
same,%Inh,GSK3A,0%
same,%Inh,GSK3B; [1],3%
same,%Inh,HASPIN,13%
same,%Inh,HCK,15%
same,%Inh,HIPK1,96.7%
same,%Inh,HIPK2,97.5%
same,%Inh,HIPK3,95.1%
same,%Inh,HIPK4,95.6%
same,%Inh,HPK1,11%
same,%Inh,HUNK,0%
same,%Inh,ICK,60%
same,%Inh,IGF1R,0%
O=c1[nH]cc(-c2ccc(O)cc2)c2sc(-c3ccncc3)cc12 [GSK1033723],%Inh,FYN,21%
same,%Inh,GAK,16%
same,%Inh,"GCN2(Kin.Dom.2,S808G)",6%
same,%Inh,GRK1,0%
same,%Inh,GRK2,0%
same,%Inh,GRK3,0%
same,%Inh,GRK4,0%
same,%Inh,GRK7,0%
same,%Inh,GSK3A,63%
same,%Inh,GSK3B; [1],22%
same,%Inh,HASPIN,88%
same,%Inh,HCK,0%
same,%Inh,HIPK1,67%
same,%Inh,HIPK2,72%
same,%Inh,HIPK3,90.1%
same,%Inh,HIPK4,22%
same,%Inh,HPK1,44%
same,%Inh,HUNK,0%
same,%Inh,ICK,0%
same,%Inh,IGF1R,0%
Cc1cccc(-c2nc(Nc3ccncc3)c3sccc3n2)n1 [GW869641],%Inh,FYN,0%
same,%Inh,GAK,13%
same,%Inh,"GCN2(Kin.Dom.2,S808G)",5%
same,%Inh,GRK1,0%
same,%Inh,GRK2,17%
same,%Inh,GRK3,11%
same,%Inh,GRK4,15%
same,%Inh,GRK7,42%
same,%Inh,GSK3A,0%
same,%Inh,GSK3B; [1],40%
same,%Inh,HASPIN,44%
same,%Inh,HCK,25%
same,%Inh,HIPK1,21%
same,%Inh,HIPK2,13%
same,%Inh,HIPK3,37%
same,%Inh,HIPK4,13%
same,%Inh,HPK1,16%
same,%Inh,HUNK,20%
same,%Inh,ICK,32%
same,%Inh,IGF1R,8%
CCCC(=O)Nc1n[nH]c2ncccc12 [SB-601436],%Inh,FYN,0%
same,%Inh,GAK,0%
same,%Inh,"GCN2(Kin.Dom.2,S808G)",0%
same,%Inh,GRK1,13%
same,%Inh,GRK2,0%
same,%Inh,GRK3,0%
same,%Inh,GRK4,0%
same,%Inh,GRK7,11%
same,%Inh,GSK3A,38%
same,%Inh,GSK3B; 1 µM,9%
same,%Inh,HASPIN,29%
same,%Inh,HCK,0%
same,%Inh,HIPK1,20%
same,%Inh,HIPK2,0%
same,%Inh,HIPK3,0%
same,%Inh,HIPK4,0%
same,%Inh,HPK1,6%
same,%Inh,HUNK,28%
same,%Inh,ICK,7%
same,%Inh,IGF1R,0%
CN(c1ccc2c(c1)nc(NCc1ccc(F)cc1)n2C)c1ccnc(Nc2ccc(CS(C)(=O)=O)cc2)n1.Cl [GW813244],%Inh,FYN,74%
same,%Inh,GAK,15%
same,%Inh,"GCN2(Kin.Dom.2,S808G)",68%
same,%Inh,GRK1,27%
same,%Inh,GRK2,0%
same,%Inh,GRK3,0%
same,%Inh,GRK4,0%
same,%Inh,GRK7,0%
same,%Inh,GSK3A,14%
same,%Inh,GSK3B; [1],11%
same,%Inh,HASPIN,28%
same,%Inh,HCK,47%
same,%Inh,HIPK1,53%
same,%Inh,HIPK2,25%
same,%Inh,HIPK3,47%
same,%Inh,HIPK4,79%
same,%Inh,HPK1,60%
same,%Inh,HUNK,5%
same,%Inh,ICK,7%
same,%Inh,IGF1R,13%
